High-throughput results (PubChem)
FadD28 FP inh = M. tuberculosis FadD28 bisubstrate binding inhibition; FadD28 bisubstrate probe binding, fluorescence polarization; inhibition, % at 12.5 µM; 360,000 compounds, 0.22% hits; AID 588549; in the data active = inhibition above about 8.5%, passing the limit was not always enough
RecA splice inh = inhibitors of M. tuberculosis RecA intein splicing. cell-free RecA intein splicing, fluorescence. AID 2221. inhibition, % (no concentration beside the values). 290,000 compounds, 0.75% hits; in the data active = inhibition above about 30%;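 note: 0% = vehicle wells and 100% = reference inhibitor control wells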
Target sequence (P9WHJ3 whole entry, looked up, canonical isoform): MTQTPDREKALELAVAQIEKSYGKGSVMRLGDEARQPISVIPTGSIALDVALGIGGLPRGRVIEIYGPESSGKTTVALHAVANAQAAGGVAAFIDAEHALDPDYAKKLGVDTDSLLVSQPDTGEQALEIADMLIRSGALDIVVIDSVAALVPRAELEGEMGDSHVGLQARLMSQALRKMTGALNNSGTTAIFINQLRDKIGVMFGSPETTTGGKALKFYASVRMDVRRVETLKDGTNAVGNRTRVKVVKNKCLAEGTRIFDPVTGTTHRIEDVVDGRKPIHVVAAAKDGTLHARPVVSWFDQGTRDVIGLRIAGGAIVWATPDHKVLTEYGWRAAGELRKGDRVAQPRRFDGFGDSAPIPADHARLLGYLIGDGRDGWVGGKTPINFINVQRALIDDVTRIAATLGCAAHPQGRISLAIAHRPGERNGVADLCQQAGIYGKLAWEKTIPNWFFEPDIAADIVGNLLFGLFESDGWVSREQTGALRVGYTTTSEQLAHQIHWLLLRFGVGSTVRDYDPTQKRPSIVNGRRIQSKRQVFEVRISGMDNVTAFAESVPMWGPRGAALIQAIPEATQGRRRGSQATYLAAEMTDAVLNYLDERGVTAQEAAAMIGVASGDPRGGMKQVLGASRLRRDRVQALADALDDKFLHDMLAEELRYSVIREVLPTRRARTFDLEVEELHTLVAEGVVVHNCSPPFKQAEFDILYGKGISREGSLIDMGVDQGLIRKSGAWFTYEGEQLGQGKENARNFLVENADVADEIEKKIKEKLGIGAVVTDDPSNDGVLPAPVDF
UGM FP inh = inhibitors of M. tuberculosis UDP-galactopyranose mutase; P9WIQ1; purified UGM, fluorescence polarization probe displacement; inhibition, % at 10 µM; 320,000 compounds, 0.06% hits; in the data active = inhibition above about 10%, passing the limit was not always enough
Mtb hypoxia rep = inhibitors of hypoxia-regulated fluorescent reporter in Mycobacterium tuberculosis | M. tuberculosis hypoxia-regulated fluorescent reporter, fluorescence | fluorescence inhibition, % (no concentration beside the values) | 300,000 compounds, 0.1% hits | AID 1159583; in the data active = fluorescence inhibition mostly above about 23%, no sharp cut-off; inactive = mostly below about 17%
Rv3671c protease = Rv3671c (M. tuberculosis) protease inhibition; P9WHR9; inhibition, % at 5.96 µM; 320,000 compounds, 0.048% hits; in the data active = inhibition above about 38%;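 note: extracellular domain of Rv3671c used as enzyme; 0% = enzyme with DMSO and 100% = no enzyme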
GFP chromo cs = counter-screen: blocks GFP chromophore formation | shares compounds with RecA splice inh | cell-free GFP chromophore formation, fluorescence | EC50, µM | 2,100 compounds, 83% hits | AID 434968; call rule not given here
Numbers without * were called inactive. Shown are actives, neighbours in structure and some others; about 0.92% of the full set was active somewhere.

For Cc1nnc(NC(=O)c2nc(S(=O)(=O)Cc3ccccc3)ncc2Cl)s1 the results were FadD28 FP inh -3, RecA splice inh 56*, UGM FP inh -1, Rv3671c protease -4 and GFP chromo cs 16*.
For CCOc1cc(NC2CS(=O)(=O)CC2O)c(OCC)cc1NC(=O)c1ccccc1 (stereo not given) the results were FadD28 FP inh 2, RecA splice inh 59*, UGM FP inh 1, Mtb hypoxia rep -3, Rv3671c protease 1 and GFP chromo cs >38.
`S=C(NN=Cc1ccccc1Cl)Nc1cccc(Cl)c1Cl` gave Mtb hypoxia rep 2.
CC(CC(=O)NCc1ccco1)=NNC(=O)c1ccc([N+](=O)[O-])cc1Cl was read as Mtb hypoxia rep -1.
CC(NC(=O)c1nc[nH]c1C(=O)NC(c1ccccc1)c1ccccc1)C(=O)OCc1ccccc1 (stereo not given) was read as Mtb hypoxia rep 6.
O=C(NC1CC1)C1=CC(C2CC2)CC(OCc2ccc(CO)cc2)O1 (stereo not given) was read as Mtb hypoxia rep 15.
COc1ccc(S(=O)(=O)Nc2ccc(O)c3ccccc23)cc1 was read as FadD28 FP inh -1, RecA splice inh 96*, UGM FP inh -1, Mtb hypoxia rep 5, Rv3671c protease -75 and GFP chromo cs 0.14*.
Screening Cc1nn(-c2ccccc2)c2c1C(c1ccccc1)C(C#N)=C(N)O2 (stereo not given) returned FadD28 FP inh -1, RecA splice inh 54*, UGM FP inh 0, Rv3671c protease -130 and GFP chromo cs 29*.
Screening COc1cccc(N2CC(C(=O)Nc3nnc(SCC(=O)c4ccccc4)s3)CC2=O)c1 (stereo not given) returned FadD28 FP inh 1, RecA splice inh 94*, Mtb hypoxia rep 0, Rv3671c protease -18 and GFP chromo cs >38.
Screening Cc1ccc(C2=NNC(=O)C(c3ccc(Cl)cc3)C2)cc1 (stereo not given) returned FadD28 FP inh -3, RecA splice inh 1, UGM FP inh -1 and Rv3671c protease 2.
Screening C#CCNC(=O)C1=CC(c2csc3ccccc23)CC(OCc2ccc(CO)cc2)O1 (stereo not given) returned Mtb hypoxia rep 11.
COC(=O)C1CN(C#N)N(c2ccc(Cl)cc2)C12c1ccccc1-c1ccccc12 (stereo not given) was read as FadD28 FP inh -2, RecA splice inh 44*, UGM FP inh -2, Mtb hypoxia rep 11, Rv3671c protease 2 and GFP chromo cs 9.8*.
For CCOC(=O)c1sc(N(Cc2ccccc2)C(=O)CCl)nc1C the results were FadD28 FP inh 1, RecA splice inh 88*, UGM FP inh 2, Mtb hypoxia rep 6, Rv3671c protease 3 and GFP chromo cs 3.1*.
`CC(C)Oc1cccc(C(=O)C2CCCN(C(=O)c3cc(C(F)(F)F)[nH]n3)C2)c1` (stereo not given) gave FadD28 FP inh -3, RecA splice inh -1, UGM FP inh 1, Mtb hypoxia rep 1 and Rv3671c protease -8.
Screening CC(=O)OCCCNc1cc(SCc2ccco2)c2nonc2c1[N+](=O)[O-] returned FadD28 FP inh 0, RecA splice inh 78*, UGM FP inh 3, Mtb hypoxia rep 10, Rv3671c protease -22 and GFP chromo cs 14*.
For Cc1ccc(C2C(C#N)=C(N)Oc3n[nH]c(C)c32)cc1 (stereo not given) the results were FadD28 FP inh -2, RecA splice inh 77*, UGM FP inh -2, Mtb hypoxia rep 4, Rv3671c protease -5 and GFP chromo cs 19*.
`O=C(Oc1ccc(N2C(=O)CCC2=O)cc1)c1ccco1` gave FadD28 FP inh -2, RecA splice inh 31*, UGM FP inh -5, Rv3671c protease 1 and GFP chromo cs 0.61*.
Cc1oc2cc([N+](=O)[O-])c(O)c([N+](=O)[O-])c2c1C(=O)c1ccc(Cl)cc1 was read as FadD28 FP inh 0, RecA splice inh 37*, UGM FP inh 2, Mtb hypoxia rep 21, Rv3671c protease -3 and GFP chromo cs 22*.
CCS(=O)(=O)c1ncc(Cl)c(C(=O)Nc2ccc(S(=O)(=O)N(C)c3ccccc3)cc2)n1 was read as FadD28 FP inh 8, RecA splice inh 97*, UGM FP inh 0, Rv3671c protease -176 and GFP chromo cs 1.6*.
CC(=O)OCC(=O)[C@@]1(O)CCC2C3CCC4=CC(=O)C=C[C@]4(C)[C@@]3(F)C(O)C[C@@]21C (stereo not given in full) was read as Mtb hypoxia rep 6.
For COC(=O)c1cccc(-c2ccc(C(c3c(C)[nH][nH]c3=O)c3c(C)[nH][nH]c3=O)o2)c1 the results were FadD28 FP inh 2, RecA splice inh 100*, UGM FP inh -1, Mtb hypoxia rep -5, Rv3671c protease -79 and GFP chromo cs 0.54*.
CSc1nc2ccccc2n1C(=O)NC1CCCCC1 was read as FadD28 FP inh -1, RecA splice inh -2, UGM FP inh -1, Mtb hypoxia rep -2 and Rv3671c protease 10.
Screening Cc1cc(C(=O)NN=Cc2cccn2C)no1 returned Mtb hypoxia rep 6.
`O=C(Cc1ccc(Cl)cc1)NCCc1c[nH]c2ccccc12` gave FadD28 FP inh -5, RecA splice inh 1, UGM FP inh -1 and Rv3671c protease -1.
Screening COc1ccc(C(=O)CSc2nnc(NC(=O)C3CC(=O)N(c4ccccc4)C3)s2)cc1 (stereo not given) returned FadD28 FP inh 0, RecA splice inh -1, UGM FP inh -1, Mtb hypoxia rep 3 and Rv3671c protease -30.
Oc1ccc2ccccc2c1C1Nc2cccc3cccc(c23)N1 was read as FadD28 FP inh 2, RecA splice inh -2, UGM FP inh -2, Mtb hypoxia rep 1 and Rv3671c protease -5.
For N#CC1=C(N)Oc2n[nH]c(-c3ccccc3)c2C1c1cccnc1 (stereo not given) the results were FadD28 FP inh -4, RecA splice inh 80*, UGM FP inh 1, Mtb hypoxia rep 1, Rv3671c protease -10 and GFP chromo cs 17*.
Screening CCN1/C(=C/c2cc[n+](CCCS(=O)(=O)[O-])c3ccccc23)Sc2ccccc21 returned FadD28 FP inh 0, RecA splice inh 2, UGM FP inh -5, Mtb hypoxia rep 18 and Rv3671c protease -14.
Screening CC(C)C[C@@]12C(=O)N(c3cccc(Cl)c3)C(=O)N1C(c1ccc(Cl)cc1)C1C(=O)N(C3CCCCC3)C(=O)C12 (stereo not given in full) returned Mtb hypoxia rep 2.
`O=C(O)CN1C(=O)NC2(CCOc3ccccc32)C1=O` (stereo not given) gave FadD28 FP inh -2, RecA splice inh -3, UGM FP inh 0, Mtb hypoxia rep 9 and Rv3671c protease -5.
COc1ccc(Nc2nc(N3CCCCC3)nc3ccccc23)c(OC)c1 was read as FadD28 FP inh -1, RecA splice inh 93*, UGM FP inh 0, Mtb hypoxia rep 3, Rv3671c protease 9 and GFP chromo cs >38.
Cc1cccc(CS(=O)(=O)c2ncc(Cl)c(C(=O)NCc3ccccc3)n2)c1 was read as FadD28 FP inh 0, RecA splice inh 0, UGM FP inh -3, Mtb hypoxia rep -1 and Rv3671c protease -5.
COc1ccc(C(=O)O/N=C2\C(=O)N(C)c3ccccc32)cc1 was read as FadD28 FP inh 0, UGM FP inh -1 and Rv3671c protease 5.
